Assay results as given in publication PMC4336329 (PLoS ONE, 2015).
Screen size: about 310,000 compounds; about 2,200 (0.71%) showed an effect of 50% or more. The effect is printed as a negative number. The list comes from a sample in which strong results are over-represented; it also holds similar structures and randomly drawn compounds.

These compounds were tested against human ether-à-go-go-related gene (hERG) potassium channel (human, UniProt Q12809) (assay: primary screen, population patch clamp on CHO cells stably expressing hERG; higher = less effect of the substance).
Chain of human ether-à-go-go-related gene (hERG) potassium channel (Q12809 whole entry, looked up): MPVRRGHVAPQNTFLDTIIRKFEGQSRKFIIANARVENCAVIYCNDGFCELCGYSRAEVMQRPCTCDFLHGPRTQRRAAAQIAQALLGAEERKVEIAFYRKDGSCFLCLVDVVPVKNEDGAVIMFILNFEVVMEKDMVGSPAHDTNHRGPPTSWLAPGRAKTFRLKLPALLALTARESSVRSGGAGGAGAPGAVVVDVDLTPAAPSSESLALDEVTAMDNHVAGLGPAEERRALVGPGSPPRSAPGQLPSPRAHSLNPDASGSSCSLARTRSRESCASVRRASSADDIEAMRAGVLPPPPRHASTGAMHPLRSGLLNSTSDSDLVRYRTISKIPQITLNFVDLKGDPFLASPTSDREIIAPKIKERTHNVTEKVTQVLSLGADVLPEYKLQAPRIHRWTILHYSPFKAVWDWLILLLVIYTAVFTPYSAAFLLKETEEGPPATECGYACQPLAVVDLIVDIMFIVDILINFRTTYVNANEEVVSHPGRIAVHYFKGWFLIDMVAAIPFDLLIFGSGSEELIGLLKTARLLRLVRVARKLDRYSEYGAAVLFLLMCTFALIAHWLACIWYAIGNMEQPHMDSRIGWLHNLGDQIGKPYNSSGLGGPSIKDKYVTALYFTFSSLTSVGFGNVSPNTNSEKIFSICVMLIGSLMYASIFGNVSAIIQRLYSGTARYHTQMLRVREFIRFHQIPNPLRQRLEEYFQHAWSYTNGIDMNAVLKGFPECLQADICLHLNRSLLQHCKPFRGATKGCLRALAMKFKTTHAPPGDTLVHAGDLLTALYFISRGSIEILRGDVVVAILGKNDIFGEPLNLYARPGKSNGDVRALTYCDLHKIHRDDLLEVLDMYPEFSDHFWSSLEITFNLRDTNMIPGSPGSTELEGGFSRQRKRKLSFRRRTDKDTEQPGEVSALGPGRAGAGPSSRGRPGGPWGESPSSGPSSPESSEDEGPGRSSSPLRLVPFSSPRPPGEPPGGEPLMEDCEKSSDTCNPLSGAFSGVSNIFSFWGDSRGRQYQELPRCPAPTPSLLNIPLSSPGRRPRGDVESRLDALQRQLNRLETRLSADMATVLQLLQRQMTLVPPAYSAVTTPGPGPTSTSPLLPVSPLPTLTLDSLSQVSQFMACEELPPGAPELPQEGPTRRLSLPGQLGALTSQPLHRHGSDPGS

SMILES	hERG current change (%, negative = inhibition) at 1uM
CCOC(=O)C1(C)NC(c2ccccc2F)C2C(=O)N(c3cccc(C(C)=O)c3)C(=O)C21 (centres unmarked)	15.4%
CC(=O)NC1CC2CCCC(C1)N2Cc1ccc(C)cc1 (centres unmarked)	-10.4%
Cl.OCCN1C2=NCCCN2c2ccccc21	10.3%
CCOc1ccc(NC(=O)CN2CCN(Cc3c(F)cccc3F)CC2)cc1	-50.7%
CCN(CC)CCNC(C(=O)Nc1cccc(C(C)=O)c1)c1ccccc1.O=C(O)C(=O)O (centres unmarked)	-51.4%
Cn1c(=O)oc2cc(S(=O)(=O)NCCN3CCN(c4ccccc4F)CC3)ccc21	3.83%
O=C(CSc1nn(-c2ccc(F)cc2)c(=S)s1)NCC1CCCO1 (centres unmarked)	-2.14%
CCOc1ccc(Nc2nc(Cc3nnc(SCC(=O)NC4CCCCC4)n3C)cs2)cc1	-7.35%
O=C(CN1CCN(S(=O)(=O)c2ccc(F)c(F)c2)CC1)Nc1ccccc1C(=O)NC1CC1	-23.7%
CC1CCC(C(C)C)C(OC(=O)Cn2c(-c3ccc(Br)cc3)[n+](C)c3ccccc32)C1.[Cl-] (centres unmarked)	-60.7%
Cc1ccc(CN2CCN(CC(=O)N=Nc3c(O)[nH]c4ccccc34)CC2)cc1	-75.3%
COc1cccc(OCC(=O)N2CCC3(CC2)CC(=O)c2ccccc2O3)c1	-5.23%
Cl.c1ccc(Nc2c3c(nc4ccccc24)CCC3)cc1	-33.1%
CCCN(CCC)CC(O)COc1ccc([N+](=O)[O-])cc1 (centres unmarked)	-81.4%
CC(C)CNc1c2c(nc3ccccc13)CCC2.Cl	-33.5%
COc1cccc(OCC(O)CN2CCN(C(c3ccccc3)c3ccccc3)CC2)c1.Cl (centres unmarked)	3.72%
Cc1ccc(-c2nnc(SCc3ccc(C#N)cc3)n2Cc2ccco2)cc1	-19.2%
CCOc1ccc(S(=O)(=O)n2nc(C)cc2C)cc1	13.8%
O=c1c2ccccc2nc(CSc2ncnc3nc[nH]c23)n1-c1cccc(C(F)(F)F)c1	-2.15%
CC[N+](CC)(CC)CC(=O)Nc1ccc(SC(F)F)cc1.[Cl-]	27.1%
COc1ccc2[nH]c3c(NCCCOC(C)C)ncnc3c2c1	22.8%
COC(=O)/C=c1/s/c(=C(/C#N)C(=O)N2CCCCC2)n(-c2ccccc2)c1=O	9.76%

SMILES	hERG current change (%, negative = inhibition) at 1uM
COc1ccc(CCC(=O)N2CCN(C(=O)c3ccccc3)CC2)cc1	14.6%
O=C(/C=C/c1cccc([N+](=O)[O-])c1)N1CCN(C(=O)c2ccco2)CC1	-53.4%
COc1ccc(OC)c(/C=N/NC(=O)C(=O)N2CCCC2)c1	1.25%
O=C(C1CCN(CCCc2ccccc2)CC1)N(CCc1ccccc1)Cc1ccccc1.O=C(O)C(=O)O	-75%
O=C(c1sc2ccccc2c1Cl)N1CCN(c2ncccn2)CC1	6.43%
COc1ccc(C(=O)Nc2ccnn2C2CCN(Cc3ccc4nonc4c3)CC2)cc1	-0.334%
CCOc1ccc(N(CC(=O)NCc2cccnc2)S(=O)(=O)c2ccc(F)cc2)cc1	7.16%
COc1ccc(CCn2c(=N)c(C(=O)NCC3CCCO3)cc3c(=O)n4cccc(C)c4nc32)cc1 (centres unmarked)	-88.1%
Nc1c(C(=O)c2ccccc2)sc2snc(SCC(=O)c3ccccc3)c12	14.8%
Cc1cccn2c(=O)c3cc(C#N)c(=NC(=O)c4cccs4)n(CC(C)C)c3nc12	7.98%
COc1ccc(N=C2SC(CC(=O)Nc3ccccc3)C(=O)N2CCN2CCOCC2)cc1 (centres unmarked)	3.66%
COc1ccccc1CN1CCNC(=O)C1CC(=O)N(C)Cc1nc(C)cs1 (centres unmarked)	17.2%
COc1cccc(NC(=O)Nc2nnc(CC(=O)Nc3ccccc3)s2)c1	6.56%
Cn1cnnc1SCC(=O)Nc1sc2c(c1C(N)=O)CCC2	13.3%
COc1cccc(C(=O)N2CCN(C3CCC(c4ccccc4)CC3)CC2)c1OC.O=C(O)C(=O)O (centres unmarked)	3.34%
CCOC(=O)CCCCC(=O)c1[nH]c(=O)[nH]c1CSc1nnc2c3ccccc3n(C(C)C)c2n1	-0.434%
Cc1cccc(-n2ncc3c(NC(C)C)ncnc32)c1	12.7%
Cc1cc(OCCN2CCCCCC2)ccc1[N+](=O)[O-].O=C(O)C(=O)O	-12.8%
Cc1cc(Cl)ccc1OCCCC(=O)N1CCN(C)CC1	0.322%
O=C(CNC(=O)C12CC3CC(CC(C3)C1)C2)NC1=NCCS1	12.3%
Cc1ccc(-c2cc(C(=O)N3CCN(C(=O)c4ccco4)CC3)[nH]n2)cc1C	14.4%
Cc1ccc(-c2csc3ncnc(N4CCN(C)CC4)c23)cc1C	10.8%
